According to paper PMC4336329 (PLoS ONE, 2015):
In all, about 310,000 compounds went through this assay and about 14,000 (4.5%) showed an effect of 50% or more. Effects have a minus sign here. Shown is part of a subset that was picked to be rich in strong results.

Each compound was assayed against human ether-à-go-go-related gene (hERG) potassium channel (human, UniProt Q12809) (assay: primary screen, population patch clamp on CHO cells stably expressing hERG; higher = less effect of the substance).
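Note: peak tail current of the secondary pulse compared with the same well before compound.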

human ether-à-go-go-related gene (hERG) potassium channel, sequence (Q12809 whole entry, looked up): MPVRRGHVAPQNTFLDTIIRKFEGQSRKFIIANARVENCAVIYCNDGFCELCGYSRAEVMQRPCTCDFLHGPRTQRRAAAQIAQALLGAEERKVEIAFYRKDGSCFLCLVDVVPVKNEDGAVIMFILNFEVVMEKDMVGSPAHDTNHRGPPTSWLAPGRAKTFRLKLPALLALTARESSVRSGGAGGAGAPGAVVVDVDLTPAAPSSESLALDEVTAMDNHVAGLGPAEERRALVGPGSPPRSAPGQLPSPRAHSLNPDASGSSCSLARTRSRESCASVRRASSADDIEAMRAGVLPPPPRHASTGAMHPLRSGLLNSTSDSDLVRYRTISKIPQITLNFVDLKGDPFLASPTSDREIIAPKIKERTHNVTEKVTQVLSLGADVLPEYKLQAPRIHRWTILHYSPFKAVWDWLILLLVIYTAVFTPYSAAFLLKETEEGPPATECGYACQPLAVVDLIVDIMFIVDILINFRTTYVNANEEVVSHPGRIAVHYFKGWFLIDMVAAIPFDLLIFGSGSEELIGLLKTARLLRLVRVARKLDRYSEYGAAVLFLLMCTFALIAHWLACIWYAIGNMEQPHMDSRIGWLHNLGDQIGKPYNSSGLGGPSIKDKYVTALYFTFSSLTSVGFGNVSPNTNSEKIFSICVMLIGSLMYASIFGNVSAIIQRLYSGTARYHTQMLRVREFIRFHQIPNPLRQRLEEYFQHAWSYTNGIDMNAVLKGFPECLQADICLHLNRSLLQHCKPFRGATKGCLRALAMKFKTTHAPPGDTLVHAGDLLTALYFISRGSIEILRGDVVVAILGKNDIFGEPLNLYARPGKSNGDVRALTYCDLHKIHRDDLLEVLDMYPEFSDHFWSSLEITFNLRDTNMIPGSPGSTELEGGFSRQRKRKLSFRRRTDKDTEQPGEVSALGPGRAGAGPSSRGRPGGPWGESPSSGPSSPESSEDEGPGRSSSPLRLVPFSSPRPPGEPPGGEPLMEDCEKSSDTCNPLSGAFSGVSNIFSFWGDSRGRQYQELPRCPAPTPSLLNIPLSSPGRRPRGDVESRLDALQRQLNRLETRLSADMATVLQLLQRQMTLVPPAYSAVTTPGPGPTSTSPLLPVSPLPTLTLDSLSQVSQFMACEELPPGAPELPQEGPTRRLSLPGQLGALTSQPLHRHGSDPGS

First: CC1(C)CC(=O)N(CC(=O)NC2CCCC2)c2ccccc2S1(=O)=O
Second: O=C(COC(=O)c1cc([N+](=O)[O-])ccc1Cl)NC1CCCC1
The “hERG current change (%, negative = inhibition) at 10uM” value of the first is higher: 11.7% for the first, -26.8% for the second.

Going from `COc1ccc(Br)cc1/C=N/NC(=O)C(c1ccncc1)N1CCOCC1` (centres unmarked) to `Cc1c(C(=O)N2CCOCC2)[nH]c2ccc(OCc3ccccc3)cc12`, the “hERG current change (%, negative = inhibition) at 10uM” value falls from 7.87% to -13.2%.

First: CCOc1ccc(S(=O)(=O)NCCC(=O)NCc2cccnc2)cc1
Second: O=C(COc1ccc(S(=O)(=O)NC2CCCCC2)cc1)NCc1cccnc1
The “hERG current change (%, negative = inhibition) at 10uM” value of the first is higher: 4.31% for the first, 2.91% for the second.

Going from `O=C1c2cccc3cc([N+](=O)[O-])cc(c23)C(=O)N1CC1CCCO1` (centres unmarked) to `Cn1c(=O)n(CCCO)c(=O)c2c1nc1n2CCCN1Cc1ccccc1`, the “hERG current change (%, negative = inhibition) at 10uM” value falls from -8.56% to -9.65%.

First: CCOC(=O)N1CCc2c(sc3[nH]c(=S)[nH]c(=S)c23)C1
Second: CCOC(=O)N1CCN(c2c(-c3ccccc3)c3cc(Cl)ccc3[nH]c2=O)CC1
The “hERG current change (%, negative = inhibition) at 10uM” value of the first is higher: 13.4% for the first, -11.4% for the second.

First: O=C(O)CC[N+](=O)[O-]
Second: CC(C)(C)c1ccccc1OCC(=O)NCCC(=O)O
The “hERG current change (%, negative = inhibition) at 10uM” value of the first is higher: 15.3% for the first, -7.3% for the second.

Compared with `CCN(CC)CCNC(=O)c1[nH]c2ccc(OCc3ccccc3)cc2c1C`, `COc1ccc2[nH]c(C(=O)NCc3ccccc3)c(C)c2c1.Cl` is higher in “hERG current change (%, negative = inhibition) at 10uM” value: -74.6% for the first, 7.03% for the second.

Going from `CCCc1cc(=O)oc2cc(C)cc(OCC(=O)NCCCn3ccnc3)c12` to `CCc1cc(=O)oc2cc(C)cc(OCC(=O)NCCCn3ccnc3)c12`, the “hERG current change (%, negative = inhibition) at 10uM” value rises from -76.4% to -55.3%.

First: CCCc1cc(=O)oc2cc(OCC(=O)NCCCn3ccnc3)c(Cl)cc12
Second: CCc1cc(=O)oc2cc(OCC(=O)NCCCn3ccnc3)c(Cl)cc12
The “hERG current change (%, negative = inhibition) at 10uM” value of the first is lower: -72.3% for the first, -28.5% for the second.

First: CCCc1cc(=O)oc2cc(C)cc(OCC(=O)NCCN3CCOCC3)c12
Second: CCCc1cc(=O)oc2cc(C)cc(OCC(=O)NCCCN3CCOCC3)c12
The “hERG current change (%, negative = inhibition) at 10uM” value of the first is higher: 6.05% for the first, -7.61% for the second.

Compared with `Cc1cc(OC(C)C(=O)NCCCn2ccnc2)c2c(C)c(C)c(=O)oc2c1` (centres unmarked), `Cc1cc(OCC(=O)NCCCn2ccnc2)c2c(C)c(C)c(=O)oc2c1` is higher in “hERG current change (%, negative = inhibition) at 10uM” value: -76.7% for the first, -63.6% for the second.

Compared with `Cc1c(C)c2ccc(OC(C)C(=O)NCCCn3ccnc3)c(C)c2oc1=O` (centres unmarked), `Cc1cc(OC(C)C(=O)NCCCn2ccnc2)c2c(C)cc(=O)oc2c1` (centres unmarked) is lower in “hERG current change (%, negative = inhibition) at 10uM” value: -6.05% for the first, -15.4% for the second.

Going from `Cc1c(C)c2cc(Cl)c(OCC(=O)NCCCn3ccnc3)cc2oc1=O` to `Cc1c(C)c2ccc(OCC(=O)NCCCn3ccnc3)cc2oc1=O`, the “hERG current change (%, negative = inhibition) at 10uM” value rises from -2.59% to 14%.

First: CCCc1cc(=O)oc2cc(OCC(=O)NCCCn3ccnc3)ccc12
Second: CCCc1cc(=O)oc2cc(OC(C)C(=O)NCCCn3ccnc3)ccc12 (centres unmarked)
The “hERG current change (%, negative = inhibition) at 10uM” value of the first is lower: -47.1% for the first, -42.1% for the second.

Going from `Cc1cc(C(F)(F)F)nc(SCc2ccc(C(=O)O)o2)n1` to `CCc1noc(C)c1C(=O)N1CCCC(C(=O)c2cc(F)ccc2F)C1` (centres unmarked), the “hERG current change (%, negative = inhibition) at 10uM” value falls from -2.51% to -41.2%.

First: CC(=O)Oc1ccc2ccccc2c1C(NC(=O)Cc1ccccc1)c1ccccc1Cl (centres unmarked)
Second: C[C@H](NC(=O)c1nc[nH]c1C(=O)N[C@@H](Cc1ccccc1)C(=O)OCc1ccccc1)C(=O)OCc1ccccc1
The “hERG current change (%, negative = inhibition) at 10uM” value of the first is lower: 7.9% for the first, 8.42% for the second.

Compared with `N#Cc1ccccc1NC(=O)CSC1=Nc2ccccc2C2CC=NN12` (centres unmarked), `O=C(COC(=O)CCc1c[nH]c2ccccc12)Nc1ccccc1C(F)(F)F` is lower in “hERG current change (%, negative = inhibition) at 10uM” value: 1.95% for the first, -5.09% for the second.

Compared with `Cc1ccc(SC(C)c2nc(-c3ccncc3)no2)cc1` (centres unmarked), `O=C(CSc1nc(-c2ccc(Cl)cc2)[nH]c(=O)n1)Nc1cccc(Cl)c1` is higher in “hERG current change (%, negative = inhibition) at 10uM” value: -24.3% for the first, 22.3% for the second.

Compared with `Cc1ccc(S(=O)(=O)CCC(=O)OCC(=O)N2c3ccccc3CC2C)cc1` (centres unmarked), `COc1ccc(NC(=O)CCNS(=O)(=O)c2ccc3c(c2)CCC(=O)N3)cc1` is lower in “hERG current change (%, negative = inhibition) at 10uM” value: 13% for the first, -2.85% for the second.

First: O=C(COC(=O)c1ccco1)NCc1ccc(Cl)cc1
Second: O=C(CSc1nnc(SCc2ccc(Cl)cc2)s1)c1ccc2c(c1)OCO2
The “hERG current change (%, negative = inhibition) at 10uM” value of the first is lower: 4.21% for the first, 9.81% for the second.

Going from `CCC(C)(C(=O)NC1CCCCC1)N(Cc1ccco1)C(=O)CC1NC(=O)NC1=O` (centres unmarked) to `CC(C)CCN(CC(=O)NC1CCCC1)C(=O)C(=O)Nc1ccc2c(c1)OCCO2`, the “hERG current change (%, negative = inhibition) at 10uM” value rises from 5.88% to 11%.

First: CCc1cc(=O)oc2cc(OCC(=O)NCCCN3CCOCC3)c(Cl)cc12
Second: CCCc1cc(=O)oc2cc(OCC(=O)NCCCN3CCOCC3)c(Cl)cc12
The “hERG current change (%, negative = inhibition) at 10uM” value of the first is higher: 4.59% for the first, -73% for the second.

Compared with `Cc1cc(OCC(=O)NCCCn2ccnc2)c2c(C)cc(=O)oc2c1`, `CCc1cc(=O)oc2cc(C)cc(OC(C)C(=O)NCCCn3ccnc3)c12` (centres unmarked) is lower in “hERG current change (%, negative = inhibition) at 10uM” value: -22.5% for the first, -30.9% for the second.

Going from `CCCc1cc(=O)oc2cc(C)cc(OC(C)C(=O)NCCCn3ccnc3)c12` (centres unmarked) to `CCc1cc(=O)oc2cc(C)cc(OCC(=O)NCCCN3CCOCC3)c12`, the “hERG current change (%, negative = inhibition) at 10uM” value rises from -65.3% to -11.1%.

First: CCCCc1cc(=O)oc2cc(OCC(=O)NCCN3CCOCC3)c(Cl)cc12
Second: Cc1coc2cc3oc(=O)c(CCC(=O)NCCCn4ccnc4)c(C)c3cc12
The “hERG current change (%, negative = inhibition) at 10uM” value of the first is higher: 1.96% for the first, -41.4% for the second.

Going from `Cc1cc(C)cc(COc2ccc3c(C)c(CC(=O)O)c(=O)oc3c2C)c1` to `Cc1oc2c(C)c3oc(=O)c(CCC(=O)NCCCn4ccnc4)c(C)c3cc2c1C`, the “hERG current change (%, negative = inhibition) at 10uM” value rises from -41.4% to -35.9%.

Going from `CC(C)NC1=C(Cl)C(=O)c2ccccc2C1=O` to `CC(C)n1nc(C(=O)Nc2ccc3c(c2)OCO3)c2ccccc2c1=O`, the “hERG current change (%, negative = inhibition) at 10uM” value rises from 4.34% to 11%.

Going from `O=C1[C@H]2CC3CCC2(O3)[C@@H]2OCCCN12` (some centres unmarked) to `O=c1[nH]c2ccc(Cl)cc2c(-c2ccccc2)c1N1CCOCC1`, the “hERG current change (%, negative = inhibition) at 10uM” value falls from 4.02% to 2.46%.

Compared with `O=S(=O)(c1cccc(-c2nnc(SCc3ccc(Cl)cc3)o2)c1)N1CCCCC1`, `Cc1ccc(C(=O)Nc2ccc(S(=O)(=O)N3CCN(C)CC3)cc2)o1` is lower in “hERG current change (%, negative = inhibition) at 10uM” value: 10.7% for the first, 5.28% for the second.

Compared with `CCOC(=O)c1nn(-c2ccccc2)c(=O)c(C#N)c1C`, `COc1ccc(-c2ccc(C#N)c(SCC(=O)OCc3ccccc3)n2)cc1OC` is lower in “hERG current change (%, negative = inhibition) at 10uM” value: 13.5% for the first, -2.31% for the second.

Compared with `O=C(c1c[nH]c2ccccc12)N1CCN(Cc2ccccc2)CC1`, `O=C(CN1CCN(Cc2ccccc2)CC1)c1c[nH]c2ccccc12` is lower in “hERG current change (%, negative = inhibition) at 10uM” value: -13.5% for the first, -56.5% for the second.

First: O=C(CN1CCN(c2ccccc2)CC1)c1c[nH]c2ccccc12
Second: O=C(CN1CCN(Cc2ccc3c(c2)OCO3)CC1)c1c[nH]c2ccccc12
The “hERG current change (%, negative = inhibition) at 10uM” value of the first is higher: -0.617% for the first, -63.5% for the second.

Going from `NC(=O)CN1CCN(Cc2ccc3c(c2)OCO3)CC1` to `O=C(C(=O)N1CCN(Cc2ccc3c(c2)OCO3)CC1)c1c[nH]c2ccccc12`, the “hERG current change (%, negative = inhibition) at 10uM” value falls from 30.6% to -11.6%.

Compared with `CCCn1c(N)c(C(=O)CSc2n[nH]c(-c3ccc(C)cc3)n2)c(=O)[nH]c1=O`, `CCOC(=O)Cn1c(=O)oc2cc(S(=O)(=O)Nc3cc(OCC)ccc3OCC)ccc21` is lower in “hERG current change (%, negative = inhibition) at 10uM” value: 22.2% for the first, -42.3% for the second.

First: COc1ccc(N(CC(=O)Nc2ccc(F)cc2F)S(=O)(=O)c2c(C)nn(C)c2C)cc1
Second: CN(Cc1nc2ccc(F)cc2[nH]1)Cc1c(C(=O)N(C)C)nc2ccc(Cl)cn12
The “hERG current change (%, negative = inhibition) at 10uM” value of the first is higher: -12.4% for the first, -43.3% for the second.

First: Cc1ccc2oc(C(=O)N(C)Cc3ccc(C)o3)c(C)c2c1
Second: Cc1oc2cc3oc(=O)c(CCC(=O)NCCCn4ccnc4)c(C)c3cc2c1C
The “hERG current change (%, negative = inhibition) at 10uM” value of the first is higher: 10.6% for the first, -41.7% for the second.

First: COc1ccc(CN2CCN(CC=C(C)C)C(CCO)C2)cc1Cn1cccn1 (centres unmarked)
Second: COc1ccc(CN2CCN(C(C)C)C(CCO)C2)cc1Cn1cccn1 (centres unmarked)
The “hERG current change (%, negative = inhibition) at 10uM” value of the first is lower: -31.2% for the first, 8.43% for the second.

First: COc1ccc(CN2CCC(CO)(Cc3cccc(C(F)(F)F)c3)CC2)cc1Cn1cccn1
Second: COc1ccc(CN2CCC(CO)(Cc3ccccc3)CC2)cc1Cn1cccn1
The “hERG current change (%, negative = inhibition) at 10uM” value of the first is higher: -75.7% for the first, -76.5% for the second.

Going from `CN(O)/C=c1/ccc2c(n1)C(=O)C=CC=2` to `Cc1cccc(C2=NOC(=O)/C2=C\c2ccccc2F)c1`, the “hERG current change (%, negative = inhibition) at 10uM” value rises from -8.33% to 9.48%.

Compared with `COc1cccc(C(=O)NCCNC(=O)c2cnccn2)c1`, `Cc1c(CCC(=O)NCCCn2ccnc2)c(=O)oc2cc3occ(C(C)(C)C)c3cc12` is lower in “hERG current change (%, negative = inhibition) at 10uM” value: 19.5% for the first, -77.7% for the second.

First: Cc1nnc(NNS(=O)(=O)c2ccc(Cl)cc2)[nH]c1=O
Second: O=c1[nH]c2ccc(Cl)cc2c(-c2ccccc2)c1N1CCN(CCO)CC1
The “hERG current change (%, negative = inhibition) at 10uM” value of the first is higher: -17.3% for the first, -64.6% for the second.

First: O=C(O)C1=C[C@H](c2ccc(F)cc2)C[C@H](OCc2ccc(CO)cc2)O1
Second: Cc1coc2c(C)c3oc(=O)c(CCC(=O)NCCCn4ccnc4)c(C)c3cc12
The “hERG current change (%, negative = inhibition) at 10uM” value of the first is higher: 4.49% for the first, -44.4% for the second.

Compared with `Cc1c(CCC(=O)NCCCn2ccnc2)c(=O)oc2c(C)c3occ(C(C)(C)C)c3cc12`, `CCOc1cc(S(=O)(=O)N(CC)CC)ccc1Br` is higher in “hERG current change (%, negative = inhibition) at 10uM” value: -67% for the first, -11.8% for the second.
